PubChem BioAssay
For part of these data: Entries with a potency or affinity are not part of this list. Activity calls are given as the source filed them. Unless noted, how the calls were made is not given here.

Assays:
[1] = antimalarial activity against Dd2 strain (AID 2302;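 active means growth inhibition above 50% at the single 2 µM test dose, taken to imply half-maximal potency below 2 µM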;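 further: 0% = DMSO untreated growth and 100% = chloroquine plus artemisinin killed control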); conditions: P. falciparum Dd2 in RBCs, LDH growth readout, 72 h; at 2 µM; stronger effect = higher value
[2] = HepG2 cytotoxicity, primary screen, cytotoxicity control for P. falciparum antimalarial project, cell-based, ATP luminescence (AID 2303;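 active means inhibition above 50%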;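 further: 0% = DMSO wells and 100% = digitonin-killed cells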); conditions: HepG2 viability, 24-48 h, at 10 µM, stronger effect = higher value
[3] = biological target: L-lactate dehydrogenase (Plasmodium falciparum (isolate CDC / Honduras)) (UniProt Q27743); experiment: PfLDH activity inhibition – cell lysate, 3D7 strain, counter-screen for P. falciparum growth inhibition project (AID 2304);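 further: 0% = vehicle and 100% = reference inhibitor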; conditions: P. falciparum 3D7 crude extract, LDH APAD/NBT absorbance; at 2 µM; stronger effect = higher value
[4] = inhibition of 3D7 malaria parasite growth – strain 3D7 (AID 2306);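 further: 0% = DMSO wells and 100% = chloroquine plus artemisinin control wells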; conditions: P. falciparum 3D7 erythrocytic growth, LDH absorbance, 72 h; at 2 µM; stronger effect = higher value
[5] = biological target: Protein kinase 7 (PK7), Plasmodium falciparum 3D7 (PF3D7_0213400) (UniProt Q7YTF7); experiment: inhibition of Plasmodium PK7 catalytic activity – biochemical, TCAMS antimalarial set, Kinase-Glo luminescence (AID 1159587); conditions: recombinant PfPK7, Kinase-Glo ATP depletion luminescence
[6] = biological target: Calcium-dependent protein kinase 4 (Plasmodium falciparum (isolate 3D7)) (UniProt Q8IBS5); experiment: PfCDPK4 kinase inhibitors, biochemical, TCAMS library (AID 1159588; cut-off not given, nearly all actives have IC50 up to about 0.91 µM); conditions: recombinant PfCDPK4, Kinase-Glo ATP depletion luminescence
[7] = sensitizers of A549 cells to miR-34 induction, primary screen, imaging, A549 dox-inducible miR-34, nuclei and caspase counts (AID 1347080;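 active means compounds whose cell count with miR-34 switched on is under 0.7 times the count with it off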); conditions: A549 miR-34 inducible, Hoechst nuclei count, 48 h
[8] = phospholipid biosynthesis inhibitors in animal cells, primary screen, cell-based, LOPAC library, screen 4 (AID 1347384); conditions: phospholipid biosynthesis inhibition screen, at 10 µM
[9] = viability rescue of complex I mutant cybrids, primary screen, cell-based, galactose medium, ATP luminescence (AID 1645843;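 active means z-score of at least 1.8 in each of two replicates, scored against plate mean and spread of sample wells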;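 further: positive z means more ATP and so rescue of galactose-driven cybrid death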); conditions: complex I mutant cybrid cells, 72 h, stronger effect = higher value
[10] = biological target: Plasmodium falciparum protein kinase 6 (PK6, PF3D7_1337100) (UniProt Q8IDW1); experiment: PfPK6 kinase inhibitors, biochemical, TCAMS library (AID 1159586); conditions: recombinant PfPK6, Kinase-Glo ATP depletion luminescence
Plasmodium falciparum protein kinase 6 (PK6, PF3D7_1337100), sequence (Q8IDW1 1-305): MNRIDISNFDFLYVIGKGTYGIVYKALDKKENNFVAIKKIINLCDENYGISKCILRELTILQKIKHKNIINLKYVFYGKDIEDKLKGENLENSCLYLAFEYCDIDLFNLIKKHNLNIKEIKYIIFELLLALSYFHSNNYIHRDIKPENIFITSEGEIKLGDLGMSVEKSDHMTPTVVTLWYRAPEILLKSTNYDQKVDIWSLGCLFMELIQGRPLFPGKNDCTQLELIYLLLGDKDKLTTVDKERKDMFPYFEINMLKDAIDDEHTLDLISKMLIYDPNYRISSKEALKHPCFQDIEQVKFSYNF

Protein kinase 7 (PK7), Plasmodium falciparum 3D7 (PF3D7_0213400), sequence (Q7YTF7 1-343): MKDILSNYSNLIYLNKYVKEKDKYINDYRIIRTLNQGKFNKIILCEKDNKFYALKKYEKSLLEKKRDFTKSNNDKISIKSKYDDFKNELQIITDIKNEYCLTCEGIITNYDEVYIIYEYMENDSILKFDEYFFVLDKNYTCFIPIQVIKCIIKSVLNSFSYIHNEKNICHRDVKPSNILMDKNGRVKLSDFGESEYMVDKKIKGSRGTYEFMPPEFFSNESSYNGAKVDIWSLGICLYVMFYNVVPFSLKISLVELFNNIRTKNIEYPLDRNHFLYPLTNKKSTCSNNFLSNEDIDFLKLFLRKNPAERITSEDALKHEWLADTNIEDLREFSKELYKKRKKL
L-lactate dehydrogenase (Plasmodium falciparum (isolate CDC / Honduras)), sequence (Q27743 whole entry, looked up): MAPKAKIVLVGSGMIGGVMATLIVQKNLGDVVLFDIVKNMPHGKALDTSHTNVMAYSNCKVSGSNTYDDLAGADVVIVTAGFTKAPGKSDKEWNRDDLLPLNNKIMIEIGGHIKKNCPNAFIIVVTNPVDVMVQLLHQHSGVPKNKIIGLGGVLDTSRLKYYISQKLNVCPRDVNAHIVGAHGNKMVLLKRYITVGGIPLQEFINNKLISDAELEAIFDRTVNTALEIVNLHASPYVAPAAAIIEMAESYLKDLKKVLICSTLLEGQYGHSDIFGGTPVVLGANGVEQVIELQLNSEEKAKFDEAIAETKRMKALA
Calcium-dependent protein kinase 4 (Plasmodium falciparum (isolate 3D7)), sequence (Q8IBS5 whole entry, looked up): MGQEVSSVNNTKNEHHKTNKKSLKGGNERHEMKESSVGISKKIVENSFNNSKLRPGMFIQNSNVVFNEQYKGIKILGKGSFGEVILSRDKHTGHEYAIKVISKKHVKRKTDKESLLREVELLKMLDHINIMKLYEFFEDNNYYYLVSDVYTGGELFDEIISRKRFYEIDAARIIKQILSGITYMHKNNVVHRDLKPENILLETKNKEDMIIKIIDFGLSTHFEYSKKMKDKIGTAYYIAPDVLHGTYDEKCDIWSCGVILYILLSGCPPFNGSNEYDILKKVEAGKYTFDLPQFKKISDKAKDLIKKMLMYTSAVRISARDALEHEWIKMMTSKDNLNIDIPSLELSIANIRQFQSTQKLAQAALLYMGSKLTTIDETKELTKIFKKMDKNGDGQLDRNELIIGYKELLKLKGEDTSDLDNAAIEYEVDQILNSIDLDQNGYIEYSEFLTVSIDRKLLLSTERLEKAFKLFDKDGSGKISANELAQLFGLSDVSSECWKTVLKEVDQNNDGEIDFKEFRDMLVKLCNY

In the case of `CN1CCN(c2ccc(Nc3nccc(-c4cnn5ncccc45)n3)cc2Cl)CC1`, the growth inhibition [1] is reported as 92% (active), the inhibition [2] is reported as 65% (active) and the inhibition [3] is reported as 0% (inactive). For the same compound, the growth inhibition [4] was 95% (active), the outcome [5] was “inactive” and the outcome [6] was “inactive”.

In the case of `Cn1cc(-c2ccnc3[nH]c(-c4cccc(CNC5CCC(O)CC5)c4)cc23)cn1` (configuration not stated), the growth inhibition [1] is reported as 82% (active), the inhibition [2] is reported as 48% (inactive) and the inhibition [3] is reported as 2% (inactive). For the same compound, the growth inhibition [4] was 95% (active), the outcome [5] was “inactive” and the outcome [6] was “inactive”.

With `Cn1c(=O)c(-c2c(Cl)cccc2Cl)cc2cnc(Nc3ccc(N4CCOCC4)cc3)nc21` the growth inhibition [1] was 97% (active), the inhibition [2] was 64% (active) and the inhibition [3] was 4% (inactive). For the same compound, the growth inhibition [4] was 98% (active), the outcome [5] was “inactive” and the outcome [6] was “inactive”. The fold change ([7]; stronger effect = lower value, cell number ratio, induced over uninduced) was 1.06 (inactive), the fold change ([7]; measured here: relative caspase fold change +Dox/-Dox) was 1.37 and the cell count ([7]; measured here: total cells with miR-34 induction, stronger effect = lower value) was 814. For the same compound, the cell count ([7]; measured here: total cells without miR-34 induction) was 768, the outcome [8] was “inactive” and the z-score [9] was -1.38 (inactive).

With `NCCNC(=O)c1ccc(-c2cnc3[nH]cc(-c4ccc(C(N)=O)cc4)c3c2)cc1` the growth inhibition [1] was 98% (active), the inhibition [2] was 2% (inactive) and the inhibition [3] was -2% (inactive). The growth inhibition [4] was 99% (active), the outcome [5] was “inactive” and the outcome [6] was “inactive”.

For `NCC(NC(=O)c1ccc(-c2c[nH]c3ncccc23)s1)c1ccccc1` (configuration not stated), the growth inhibition [1] was 87% (active), the inhibition [2] was 52% (active) and the inhibition [3] was 0% (inactive). For the same compound, the growth inhibition [4] was 95% (active), the outcome [10] was “inactive” and the outcome [5] was “inactive”.

For `Cc1ccc(Nc2ccnc(Nc3ccc4c(c3)CS(=O)(=O)C4)n2)cc1O`, the growth inhibition [1] was 76% (active), the inhibition [2] was 82% (active) and the inhibition [3] was 5% (inactive). For the same compound, the growth inhibition [4] was 102% (active), the outcome [5] was “inactive” and the outcome [6] was “inactive”.

In the case of `COc1ccc(Nc2ncc(OC)c(Nc3ccccc3C(N)=O)n2)cc1N1CCN(C)CC1`, the growth inhibition [1] is reported as 96% (active), the inhibition [2] is reported as 63% (active) and the inhibition [3] is reported as 0% (inactive). The growth inhibition [4] was 100% (active), the outcome [5] was “inactive” and the outcome [6] was “inactive”.

With `OC1CCC(Nc2ccc3ncc(-c4ccc(Cl)cc4)n3n2)CC1` (configuration not stated) the growth inhibition [1] was 98% (active), the inhibition [2] was 57% (active) and the inhibition [3] was 0% (inactive). The growth inhibition [4] was 97% (active), the outcome [10] was “inactive” and the outcome [6] was “inactive”.

With `NS(=O)(=O)CCc1cccc(Nc2nccc(-c3c(-c4cccc(NC(=O)c5c(F)cccc5F)c4)nn4ccccc34)n2)c1` the growth inhibition [1] was 97% (active), the inhibition [2] was 84% (active) and the inhibition [3] was 3% (inactive). For the same compound, the growth inhibition [4] was 98% (active), the outcome [10] was “inactive” and the outcome [5] was “inactive”.

In the case of `COc1ccc(Nc2ncc(C#N)c(Nc3ccccc3C(N)=O)n2)cc1N1CCN(C)CC1`, the growth inhibition [1] is reported as 97% (active), the inhibition [2] is reported as 56% (active) and the inhibition [3] is reported as -1% (inactive). The growth inhibition [4] was 93% (active), the outcome [5] was “inactive” and the outcome [6] was “inactive”.

For `COc1cc(Nc2nccc(-c3c(-c4cccc(NC(=O)c5c(F)cccc5F)c4)nn4ccccc34)n2)cc(OC)c1OC`, the growth inhibition [1] was 98% (active), the inhibition [2] was 74% (active) and the inhibition [3] was 4% (inactive). The growth inhibition [4] was 98% (active), the outcome [10] was “inactive” and the outcome [5] was “inactive”.

In the case of `COCCOc1ccc(Nc2nccc(-c3c(-c4cccc(NC(=O)c5c(F)cccc5F)c4)nn4ccccc34)n2)cc1Cl`, the growth inhibition [1] is reported as 97% (active), the inhibition [2] is reported as 53% (active) and the inhibition [3] is reported as 4% (inactive). For the same compound, the growth inhibition [4] was 99% (active), the outcome [10] was “inactive” and the outcome [5] was “inactive”.

In the case of `CCn1c(-c2nonc2N)nc2c(-c3cccc(NC(=O)Nc4ccccc4Cl)c3)ncc(OCCCN)c21`, the growth inhibition [1] is reported as 74% (active), the inhibition [2] is reported as 2% (inactive) and the inhibition [3] is reported as -4% (inactive). The growth inhibition [4] was 99% (active), the outcome [10] was “inactive” and the outcome [5] was “inactive”.

With `NC(=O)c1ccccc1Nc1nc(Nc2cccc(N3CCN(CCO)CC3)c2)ncc1Cl` the growth inhibition [1] was 98% (active), the inhibition [2] was 93% (active) and the inhibition [3] was 1% (inactive). For the same compound, the growth inhibition [4] was 95% (active), the outcome [5] was “inactive” and the outcome [6] was “inactive”.

For `CCn1c(-c2nonc2N)nc2c(-c3cccc(Cl)c3)ncc(OCCCNCCc3cnc[nH]3)c21`, the growth inhibition [1] was 98% (active), the inhibition [2] was 16% (inactive) and the inhibition [3] was -3% (inactive). For the same compound, the growth inhibition [4] was 101% (active), the outcome [10] was “inactive” and the outcome [5] was “inactive”.

For `CC(c1cccc(Nc2nccc(-c3c(-c4cccc(NC(=O)c5c(F)cccc5F)c4)nn4ccccc34)n2)c1)S(C)(=O)=O` (configuration not stated), the growth inhibition [1] was 99% (active), the inhibition [2] was 76% (active) and the inhibition [3] was -6% (inactive). The growth inhibition [4] was 98% (active), the outcome [10] was “inactive” and the outcome [5] was “inactive”.

In the case of `CCn1c(-c2nonc2N)nc2c(-c3cccc(NC(=O)Nc4ccc(C(F)(F)F)cc4)c3)ncc(OCCCN)c21`, the growth inhibition [1] is reported as 63% (active), the inhibition [2] is reported as 36% (inactive) and the inhibition [3] is reported as 6% (inactive). For the same compound, the growth inhibition [4] was 94% (active), the outcome [10] was “inactive” and the outcome [5] was “inactive”.

In the case of `O=c1[nH]ccc2nc(N[C@@H]3CCCNC3)nc(Nc3ccc(S(=O)(=O)N4CCOCC4)cc3)c12`, the growth inhibition [1] is reported as 99% (active), the inhibition [2] is reported as 13% (inactive) and the inhibition [3] is reported as 0% (inactive). The growth inhibition [4] was 96% (active), the outcome [5] was “inactive” and the outcome [6] was “inactive”.

In the case of `Cc1csc(-c2ncc(OC[C@@H](N)Cc3ccccc3)cc2-c2ccc3n[nH]c(C)c3c2)c1`, the growth inhibition [1] is reported as 35% (inactive), the inhibition [2] is reported as 48% (inactive) and the inhibition [3] is reported as 4% (inactive). The growth inhibition [4] was 98% (active), the outcome [10] was “inactive” and the outcome [5] was “inactive”.

With `NCCNS(=O)(=O)c1ccc(-c2ccnc3[nH]c(-c4ccncc4)cc23)cc1` the growth inhibition [1] was 95% (active), the inhibition [2] was -10% (inactive) and the inhibition [3] was 3% (inactive). The growth inhibition [4] was 96% (active), the outcome [5] was “inactive” and the outcome [6] was “inactive”.

In the case of `CNC(=O)c1ccccc1Nc1nc(Nc2cccc(CS(C)(=O)=O)c2)ncc1C`, the growth inhibition [1] is reported as 95% (active), the inhibition [2] is reported as 74% (active) and the inhibition [3] is reported as -4% (inactive). For the same compound, the growth inhibition [4] was 97% (active), the outcome [5] was “inactive” and the outcome [6] was “inactive”.
